An excerpt weighted towards active compounds, which were near 5.8% of everything screened.
Gal4-VP16 FLuc – VP16 counterscreen qHTS for inhibitors of ROR gamma transcriptional activity; 310,000 compounds, 3.5% hits; Potency, µM (highest dose often 53.6 µM), inactives show top-dose activity, negative = inhibition, actives largely listed as inhibitors; Drosophila S2 Gal4-VP16 UAS-luciferase, luminescence, 20 h; AID 2546, 2010;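 note: Gal4-VP16 expression switched on by copper sulfate through the metallothionein promoter; potency is the fitted concentration of half-maximal effect; % is set by controls: 0 for no effect and ±100 for the full control effect; nearly all actives have a fitted effect of over 50% in size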
uPA generation – qHTS for Inhibitors of Cell Surface uPA Generation. 330,000 compounds, 0.31% hits. AID 540303, 2011. Potency, µM (titrated, usually from 38.3 µM), inactives show at the top dose activity change, negative = inhibition, actives largely listed as inhibitors. cell surface uPA generation assay, qHTS; active = well fitted inhibition curve with a large enough effect; inconclusive = small, poorly fitted or top-dose-only effect; inactive = no such curve, though single readings can be large or run the other way; tested in mouse RAW 264.7 cells; note: potency is the fitted concentration of half-maximal effect; % is set by controls: 0 for no effect and ±100 for the full control effect; nearly all actives have a fitted effect of over 55% in size
RORg inh – qHTS for inhibitors of ROR gamma transcriptional activity | 310,000 compounds, 5.4% hits | AID 2551, 2010 | Nuclear receptor ROR-gamma (Mus musculus), P51450 | Drosophila S2 Gal4-RORgamma UAS-luciferase reporter, 20 h | Potency, µM (highest dose often 53.6 µM), for inactives: at the highest dose activity change, negative = inhibition, actives largely listed as inhibitors; note: potency is the fitted concentration of half-maximal effect; % is set by controls: 0 for no effect and ±100 for the full control effect; nearly all actives have a fitted effect of over 60% in size
Target sequence (P51450 whole entry, looked up, the tested form may be a part): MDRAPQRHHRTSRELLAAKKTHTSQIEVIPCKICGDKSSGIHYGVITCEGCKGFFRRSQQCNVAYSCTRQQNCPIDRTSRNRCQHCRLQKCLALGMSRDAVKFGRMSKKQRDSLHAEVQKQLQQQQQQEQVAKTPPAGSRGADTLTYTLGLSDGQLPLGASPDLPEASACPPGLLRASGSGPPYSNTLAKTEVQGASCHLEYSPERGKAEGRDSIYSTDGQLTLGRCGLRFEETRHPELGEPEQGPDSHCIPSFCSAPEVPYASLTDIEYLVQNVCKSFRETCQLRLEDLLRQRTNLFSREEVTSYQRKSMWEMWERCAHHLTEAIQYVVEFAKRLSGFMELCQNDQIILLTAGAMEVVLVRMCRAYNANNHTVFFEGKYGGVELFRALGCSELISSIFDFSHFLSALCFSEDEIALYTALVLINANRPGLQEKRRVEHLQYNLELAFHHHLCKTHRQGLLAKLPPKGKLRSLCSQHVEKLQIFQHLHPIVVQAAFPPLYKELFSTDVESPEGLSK
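A Gal4/UAS one-hybrid system in insect cells: metallothionein-promoter Gal4–ROR gamma fusion plus Photinus luciferase reporter. Copper sulfate 700 uM final, 20 hr ambient incubation, luminescent detection after 10 min with reagent.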
TRPV1 ag – HTS Assay for Compounds that Act as Agonists of the Vanilloid Receptor 1; 320,000 compounds, 0.19% hits; activation, % at 8.33 µM; TRPV1-expressing cells, Fluo-8 calcium influx, agonist mode; in the data active = activation above about 80%; inconclusive = between about 30% and that limit; note: 0% is about no effect
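TRPV1-expressing cells were cultured overnight at 35.5C and loaded with Fluo-8 calcium dye for 40 to 90 min at room temperature. After a 10 s baseline, compound was added and calcium influx was read kinetically for 3 min (ex 480/em 520 nm).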
TRPV1 PAM – HTS Assay for Compounds that Act as Potentiators of the Vanilloid Receptor 1 | potentiation, % at 8.33 µM | Transient receptor potential cation channel subfamily V member 1 (Homo sapiens), Q8NER1 | TRPV1-expressing cells, Fluo-8 calcium influx, capsaicin EC20 potentiation | 320,000 compounds, 0.02% hits; in the data active = potentiation above about 80%; inconclusive = between about 30% and that limit; note: 0% is about no effect
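Cells expressing TRPV1 were dye-loaded with Fluo-8 and read kinetically: 10 s baseline, 3 min after compound (agonist portion), then 2 min after EC20 capsaicin (allosteric enhancer portion). Calcium-bound dye fluorescence at 480/520 nm.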
The depositor's hits bear a star; ? = inconclusive; nt = no result shown; [ ] = dose if it differs, or a comment. Unless noted, calls come from the whole dose curve; as a rule, active = well fitted curve in the direction sought with a large enough effect; inconclusive = small, poorly fitted or top-dose-only effect, or another doubt; inactive = no such curve, though single readings can be large; an effect the other way counts as inactive or inconclusive.

SMILES | Gal4-VP16 FLuc | uPA generation | RORg inh | TRPV1 ag | TRPV1 PAM
Cc1nc(NC(=O)CSc2nc3ccccc3s2)sc1C(=O)N(C)C | -10.6% | -0.9% | -36.1% | -0.3 | 10.6
CCn1c(CC(=O)Nc2ccc(F)cc2)nnc1SCC(=O)N1CCOCC1 | -10.5% | 3.7% | 0.0% | -4.3 | 3.0
CN(C)CCCN(C(=O)CCOc1ccccc1)c1nc2c(F)cccc2s1 | -29.7% | ? | 8.91µM* | 9.2 | -21.5
C=C(C)CNC(=S)NNC(=O)CCn1c2cc(Cl)ccc2c2ccc(Cl)cc21 | 8.91µM* | 3.8% | 5.01µM* | 0.9 | 4.3
CCn1c(NC(=O)c2cccc(Cn3cc(Cl)cn3)c2)nc2ccccc21 | 2µM* | ? | 2.82µM* | 0.8 | 6.8
COC(=O)NCc1ccc2c(c1)OCO2 | -1.9% | 4.1% | -5.1% | -0.9 | 5.6
CN(CC(=O)Nc1ccc(Cl)c(C(F)(F)F)c1)C(=O)CCNC(=O)c1ccco1 | nt | 2.9% | nt | -0.8 | 10.2
C#CCn1c(=NC(=O)CSC(C)=O)sc2cc(F)ccc21 | -28.6% | -11.5% | 2.51µM* | 2.7 | -5.6
Cc1cccc(C)c1NC(=S)NCCc1ccc(O)c(O)c1 | ? | -4.6% | 7.94µM* | 6.2 | -10.1
Cc1cccc(NC(=S)NCCc2ccccc2)c1C | 5.01µM* | 0.5% | 3.55µM* | 24.3 | 3.0
O=C(Nc1ccccc1Cl)c1ccc(COc2ccc3c(c2)CCC3)cc1 | ? | 2.3% | -26.9% | 0.5 | -6.1
CCCC(=O)NC(c1ccccc1)c1ccc2cccnc2c1O (stereo unspecified) | ? | -12.9% | ? | 3.0 | 12.4
NCC(=O)N[C@@H](CCCN=C(N)N)C(=O)NCC(=O)N[C@@H](CC(=O)O)C(=O)N[C@@H](CO)C(=O)O | -0.7% | nt | 11.0% | nt | nt
CCOC(=O)CC(=O)CSc1nc2sc(C)cc2c(=O)n1Cc1ccco1 | 22.4µM* | -10.0% | ? | 0.4 | 1.4
O=C(NC(=S)NCc1ccccc1)c1ccccc1F | ? | 1.2% | 10µM* | 22.1 | 6.4
O=C1CCC=C1C(O)CCc1ccccc1 (stereo unspecified) | -12.6% | nt | 0.6% | nt | nt
CCOc1ccc(-c2c(C(=O)N/N=C/c3ccc(OC)cc3)nnn2-c2nonc2N)cc1 | ? | 5.2% | ? | -0.8 | 13.0
CC1(C)CC(=O)C=C(NC2=CC3OC(c4ccccc4)OCC3OC2=O)C1 (stereo unspecified) | 11.2µM* | -9.8% | ? | 4.1 | 0.7
O=C(COc1ccc2ccccc2c1)N[C@@H](C(=O)O)c1ccc(O)cc1 | 3.5% | 17.2% | 0.0% | -6.4 | 13.3
CC(C)C(NC(=O)c1ccc(F)cc1)C(=O)N1CCN(c2ccccn2)CC1 (stereo unspecified) | nt | -9.3% | nt | nt | nt
O=[N+]([O-])C(/C=C(\Cl)[N+](=O)[O-])=C(N1CCCCC1)N1CCCCC1 | 14.1µM* | -10.8% | ? | 17.4 | -21.8
CC(C)Cn1c(S(=O)(=O)O)nc2ccccc21 | ? | 3.8% | -24.3% | 2.2 | 29.9
C=CCn1c(CCSCc2ccc(OC)c(C)c2)n[nH]c1=S | -15.5% | 1.1% | 2.51µM* | 15.9 | -12.2
CCOC(=O)c1c(N2C(=O)C3C4C=CC(O4)C3C2=O)sc2c1CCCC2 (stereo unspecified) | 17.8µM* | -4.8% | ? | -1.5 | 4.9
Nc1c(-c2ccc(Cl)cc2)cnc2c(-c3ccccc3)cnn12 | -7.3% | -4.4% | 22.4µM* | -3.2 | -1.1
SMILES | Gal4-VP16 FLuc | uPA generation | RORg inh | TRPV1 ag | TRPV1 PAM
COc1ccc(-c2cc(-c3c(O)c(OC)c4occc4c3OC)[nH]n2)cc1OC | 8.91µM* | -2.4% | 7.94µM* | -1.4 | -6.3
CCN(CC)c1ccc(NC(=S)NC(=O)Cc2ccccc2)cc1 | 2.51µM* | 9.5% | 2.51µM* | ? | 7.8
COc1cc(/C=C2\C(=N)N3N=C(S(=O)(=O)CC(C)C)SC3=NC2=O)ccc1OC(=O)c1ccco1 | -6.1% | nt | -10.5% | 2.0 | 12.5
CCCCN1C(=O)Cc2c1nc(N)c1c(N)nc(N(CCC)CCC)c(C#N)c21 | 22.4µM* | -5.1% | ? | 0.3 | 1.7
O=C(N[C@@H](Cc1ccccc1)C(=O)O)c1ccccc1 | 9.6% | nt | 17.3% | nt | nt
COc1ccc(CNC(=O)COc2ccc([N+](=O)[O-])cc2)cc1 | 2.8% | -3.1% | 15.4% | 7.7 | -1.8
O=C(NC(=S)NCc1ccccc1)c1ccccc1[N+](=O)[O-] | 15.8µM* | -1.2% | 7.94µM* | -0.2 | -2.3
C=CC[n+]1c(/C=C2\C=Cc3cc(C)ccc3N2CC)ccc2ccccc21 | 3.16µM* | 8.91µM* | ? | -1.0 | 2.4
Cc1ccc(C(=O)NC(=S)Nc2ccc(N3CCN(C(=O)c4ccco4)CC3)cc2)cc1 | 5.62µM* | 1.8% | 12.6µM* | 0.7 | 17.7
CCN1C(=C(C#N)C#N)C=Cc2cc(C)ccc21 | -2.5% | -10.5% | 0.4% | 2.1 | ?
CC1(C)CC(=O)c2sc(NS(=O)(=O)c3ccc(F)cc3)nc2C1 | -3.2% | -0.8% | 30.4% | 0.0 | -2.8
Cc1cccc(C(=O)N(Cc2ccco2)c2c(N)n(Cc3ccccc3)c(=O)[nH]c2=O)c1 | nt | 5.5% | nt | 1.7 | 4.5
COc1ccc(C(=O)NNC(=S)NC(=O)c2cccs2)cc1 | -28.7% | -3.3% | ? | 2.9 | 5.7
O=C(COc1ccc2ccccc2c1)N1CCN(C(=O)c2ccc([N+](=O)[O-])cc2)CC1 | 0.5% | -4.7% | 0.0% | 2.2 | 1.9
S=C(NCCN1CCOCC1)N/N=C/c1c2ccccc2cc2ccccc12 | ? | -1.6% | ? | 2.1 | 4.8
N#Cc1cc(-c2ccccc2)[nH]c1-c1nccc2ccccc12 | ? | 2.3% | 10µM* | ? | -14.8
O=C(CCC(=O)N1CCCC1)Nc1ccc(Cl)c(Cl)c1 | -4.3% | -1.4% | 26.8% | -0.6 | ?
Cn1cnc2c(=O)[nH]cc([N+](=O)[O-])c21 | -0.5% | -3.7% | -11.1% | -0.2 | 0.0
CCN(CC)S(=O)(=O)c1ccc(N/N=C/c2cc(OC)ccc2O)nc1 | 11.2µM* | -14.0% | 4.47µM* | 16.8 | -0.2
CN(C)c1ccc(C=Nc2ccccc2C(N)=O)cc1 | 10µM* | -17.6% | ? | 0.1 | -6.0
Cc1cccc(NC(=S)NCC(C)CSc2ccc(Cl)cc2)c1 (stereo unspecified) | 5.62µM* | -16.5% | 3.16µM* | 17.3 | 8.0
C=CCn1c(CNc2ccc(C)cc2)nnc1SCC(=O)N/N=C/c1ccc(O)cc1 | -6.7% | 5.3% | 30.4% | -0.4 | -8.9
